From PubChem BioAssay
Rows were chosen to be rich in hits. Some 2.5% of all compounds tested hit in one or more screens of this group.
L3MBTL1 block – inhibitors of human L3MBTL1. AlphaScreen L3MBTL1–H3K9me1 peptide binding. Potency, µM (highest dose often 57.1 µM), for inactives: top-dose activity, negative = inhibition, most hits filed as inhibitors. hit rate 0.66% among 230,000; further: on the % scale 0 is the no-effect control and ±100 the full control effect; nearly all actives have a fitted effect of over 60% in size
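Displacement of a biotinylated histone H3(1-15) peptide monomethylated at Lys9 (75 nM) from L3MBTL1 (50 nM) was measured by AlphaScreen after a 30 min room-temperature compound incubation; cefsulodin titration served as intraplate control.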
POLK inh – inhibitors of human DNA polymerase kappa; AID 588579; Q9UBT6; Potency, µM (doses to about 107 µM), for inactives: at the highest dose activity, negative = inhibition, usual class: inhibitors; hit rate 0.53% among 400,000; purified Pol kappa, fluorescent DNA synthesis assay, 10 min; further: on the % scale 0 is the no-effect control and ±100 the full control effect
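Enzyme at 10 nM met test compounds for 15 min at room temperature. Substrate addition (50 nM final) began the reaction, which was monitored by fluorescence at 0 and 10 min.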
APEX1 inh – blocks human APE1 abasic DNA cleavage; P27695; Potency, µM (titrated, usually from 65.8 µM), without a hit: at the top dose activity change, negative = inhibition, hits mostly inhibitors; recombinant APE1, TAMRA/BHQ-2 abasic DNA cleavage fluorescence; hit rate 0.35% among 350,000; AID 2517;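 further: plate controls were vehicle for no effect and reference inhibitor for full effect; nearly all actives have a fitted effect of over 55% in size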
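Endonuclease cleavage of a quenched abasic-site DNA duplex (50 nM) by APE1 (0.75 nM) was tracked by TAMRA dequenching. Compounds were preincubated with enzyme 15 min at room temperature; data normalized to buffer-only and DMSO wells plus NSC13755 control.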
POLH inh – blocks human DNA polymerase eta activity; Q9Y253; recombinant Pol eta, fluorescent DNA replication assay; Potency, µM (doses to about 114 µM), for the others: at the highest dose activity change, negative = inhibition, usual class: inhibitors; hit rate 1.2% among 390,000; further: on the % scale 0 is the no-effect control and ±100 the full control effect
Target sequence (Q9Y253 whole entry, looked up): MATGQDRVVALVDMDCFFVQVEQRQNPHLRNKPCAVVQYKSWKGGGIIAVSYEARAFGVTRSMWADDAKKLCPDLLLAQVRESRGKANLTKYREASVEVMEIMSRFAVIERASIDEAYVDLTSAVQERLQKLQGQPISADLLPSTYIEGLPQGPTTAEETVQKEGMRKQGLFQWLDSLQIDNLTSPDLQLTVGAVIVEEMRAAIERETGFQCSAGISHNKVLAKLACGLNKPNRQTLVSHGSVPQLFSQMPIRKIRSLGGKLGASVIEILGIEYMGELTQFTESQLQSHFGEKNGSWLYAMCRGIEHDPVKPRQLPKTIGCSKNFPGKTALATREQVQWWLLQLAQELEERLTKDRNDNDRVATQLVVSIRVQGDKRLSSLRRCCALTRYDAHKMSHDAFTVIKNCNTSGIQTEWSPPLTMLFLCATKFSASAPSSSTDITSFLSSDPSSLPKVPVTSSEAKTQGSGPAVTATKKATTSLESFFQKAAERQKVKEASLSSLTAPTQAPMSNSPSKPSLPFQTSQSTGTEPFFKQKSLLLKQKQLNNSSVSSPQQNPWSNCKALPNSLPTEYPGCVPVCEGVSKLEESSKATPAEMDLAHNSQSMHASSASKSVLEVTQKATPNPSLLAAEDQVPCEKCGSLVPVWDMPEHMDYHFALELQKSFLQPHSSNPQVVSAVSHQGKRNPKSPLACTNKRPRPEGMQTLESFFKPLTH
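Fluorescent replication assay: 50 nM final substrate added after a 15 min room-temperature compound preincubation with 10 nM enzyme. Signal taken at 0 min and again at 10 min.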
Pol iota inh – DNA polymerase iota (human) inhibition. Potency, µM (highest dose often 115 µM), inactives show at the highest dose activity, negative = inhibition, usual class: inhibitors. Pol iota fluorescent replication assay, 10 min. AID 588590. hit rate 1% among 390,000
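Pol iota at 10 nM preincubated 15 min with compounds at room temperature; reaction started with fluorescent substrate, 50 nM final. Fluorescence read kinetically at 0 and 10 min; buffer-only wells as negative control.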
Pol beta inh – blocks human DNA polymerase beta activity; P06746; Pol beta primer extension/strand displacement, fluorescence kinetic; Potency, µM (titrated, usually from 114 µM), without a hit: top-dose activity change, negative = inhibition, usual class: inhibitors; hit rate 1.3% among 340,000; further: on the % scale 0 is the no-effect control and ±100 the full control effect
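Kinetic readout of DNA synthesis with strand displacement by Pol beta. Compound and 10 nM enzyme sit 15 min at room temperature; 50 nM substrate starts the reaction, read immediately and at 10 min.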
Active calls of the source: *; ? = inconclusive; . = not tested or not shown; ! = not active in a repeat; [ ] = another dose, or the depositor's remark. The call rests on the fitted dose curve; in most records, active means well fitted curve in the direction sought with a large enough effect; inconclusive means small, poorly fitted or top-dose-only effect, or another doubt; inactive means no such curve, though single readings can be large; an effect the other way counts as inactive or inconclusive. Potency means the concentration at half of the fitted maximal effect.

SMILES | L3MBTL1 block | POLK inh | APEX1 inh | POLH inh | Pol iota inh | Pol beta inh
COc1ccc(Nc2cc(C)nc(N3CCOCC3)n2)cc1 | -3% | -10% | -3% | 4% | 32µM* | 24%
O=C(Cn1ncc2c3ccccc3n(Cc3cccc(Cl)c3)c2c1=O)Nc1ccc(F)cc1F | . | ? | . | ? | ? | 22µM*
CCOc1ccc(CCNC(=O)c2nnn(CC(=O)Nc3ccc(C)cc3)c2N)cc1OCC | . | ? | 0% | -1% | ? | 25µM*
CN(C)c1ccc2c(-c3ccccc3)c3ccc(=[N+](C)C)cc-3oc2c1 | . | . | 28µM* | . | . | .
O=C(Cc1ccc(Cl)cc1)NO | . | 11% | . | . | 25% | .
COc1ccc(CC(=O)OCC(=O)NCc2ccco2)cc1 | -7% | -9% | -13% | 8% | ? | .
S=C(Nc1ccccc1)Nc1nc2ccccc2n1CCOc1ccc(Br)cc1 | 6.3µM* | -13% | 8% | -17% | 15% | -4%
CC1=NN(C(N)=S)C(=O)C1N=Nc1ccccc1 (configuration not stated) | 16% | 8% | ? | -5% | -14% | -4%
COc1cc2c(cc1OC)[C@@H](c1ccccc1)CN(C)CC2 | . | . | -2% | . | . | .
Cc1ccc(CNc2ccc(N3CCOCC3)cc2)s1 | . | -1% | 0% | 5% | ? | 15%
Cc1nn(C)c2c1c(C(F)(F)F)cc(=O)n2C(C)C(=O)N1CCN(c2ccccc2)CC1 (configuration not stated) | . | 26% | . | -15% | 0% | 6%
CC(C)c1nc2sc3c(SCC(=O)NCc4ccco4)ncnc3c2c2c1CCC2 | ? | 79µM* | -1% | 6.3µM* | ? | 22µM*
CCOc1cc(/C=C2/C(=O)N(c3ccccc3)N=C2C)ccc1OC(=O)c1ccco1 | -29% | -28% | -9% | -19% | 1µM* | 3%
CCc1ccc(-c2nc3c(c(SCc4ccc(F)cc4)n2)Cc2c(CO)cnc(C)c2O3)cc1 | . | -1% | . | -15% | 25% | 16%
C=CS(=O)(=O)c1c2cc(OC)ccc2nc2ccc(OC)cc12 | . | -22% | . | ? | 28µM* | .
Cc1ccccc1N1CCN(C2CCCN(C(=O)CCn3cnnn3)C2)CC1 (configuration not stated) | . | -17% | 4% | -8% | -13% | 35µM*
Cn1c(SCC(=O)N/N=C/c2ccco2)nc2ccccc21 | -1% | -1% | -1% | 3% | 25% | -13%
COc1ccccc1-n1c(SCc2cc(=O)oc3cc(O)ccc23)nc2ccccc2c1=O | -13% | -45% | -9% | 32µM* | ? | ?
Cc1cc(NC(=O)c2ccc(N3CCCC3)c([N+](=O)[O-])c2)no1 | -8% | -13% | -6% | ? | ? | 20µM*
CCCCNc1nc(C)nc2c1nc(-c1ccccc1)n2CCN1CCCC1 | . | . | -3% | . | . | .
O=C(COc1ccc(S(=O)(=O)N2CCOCC2)cc1)N1CCOCC1 | -2% | -14% | -9% | -6% | 27% | .
O=C(CSc1nc(=O)n2cc(Cl)ccc2n1)NCCc1ccccc1 | -4% | -36% | 1% | 25µM* | ? | .
COc1cc(/C=C2\SC(=S)N(NC(=O)c3ccncc3)C2=O)ccc1O | -26% | -29% | ? | ? | 22µM* | -6%
O=C(CSc1nnc(-c2ccco2)o1)c1ccc(F)c(F)c1 | -4% | -1% | -7% | -18% | 18% | -2%
O=C(Nc1ccc([N+](=O)[O-])cc1)Nc1cnccn1 | . | -7% | 23% | -9% | 11% | 40µM*
SMILES | L3MBTL1 block | POLK inh | APEX1 inh | POLH inh | Pol iota inh | Pol beta inh
COc1ccc(CCNC(=O)c2ccc(Cn3c(=O)c4ccccc4n(Cc4ccc(F)cc4Cl)c3=O)cc2)cc1OC | . | 5% | . | -16% | 21% | 21%
O=C(CN1CCCCC1)Nc1nnc(-c2ccc([N+](=O)[O-])cc2)s1 | -6% | -12% | -1% | 18µM* | -23% | 8%
COCCOC(=O)C1=C(C)NC(C)=C(C(=O)OC/C=C/c2ccccc2)C1c1cccc([N+](=O)[O-])c1 (configuration not stated) | . | -13%[60.1 µM] | -6% | . | . | .
CN(C(=O)c1cc2sccc2n1C)C1CCCCC1 | -4% | -5% | -2% | -12% | -9% | 10%
O=C(O)c1cccc(CN2C(=O)S/C(=C/c3ccccc3[N+](=O)[O-])C2=O)c1 | -24% | -25% | 0% | 79µM* | 20µM* | 28%
C=CCn1c(SCC(=O)NCCOC)nc2scc(-c3ccco3)c2c1=O | -9% | ? | ? | 18µM* | ? | ?
Cc1ccc(C(=O)NCCn2cc(SCC(=O)Nc3cc(C)on3)c3ccccc32)cc1 | . | 10% | -8% | -18% | -15% | 2%
COc1ccc(/C=N/NC(=O)c2[nH]c3ccc(Br)cc3c2-c2ccccc2)c(C(=O)O)c1OC | -13% | 2% | -8% | 32µM* | ? | ?
Cc1[nH]c(=O)c(C(=O)/C=C/c2ccccc2F)c2c1CCCC2 | -3% | -9% | 13% | ? | 18µM* | -1%
Cc1cc(NC(=O)CSc2nc3[nH]c(=O)cc(O)c3s2)ccc1Br | 8% | -11% | -7% | -16% | 12% | .
CC1=NN(c2ccccc2)C(=O)/C1=C/C=C/C=C/N(C)C | . | ? | -6% | -25% | 45µM* | ?
Nc1ccn([C@@H]2O[C@H](CO)[C@@H](O)[C@H]2O)c(=O)n1 | . | -2% | 15% | -17% | 18% | .
Clc1ccc(-c2nnc(-c3ccco3)nc2N2CCCCC2)cc1 | -22% | -18% | 20% | ? | -8% | 40µM*
Cc1[nH]c2ccccc2c1/C=N/Nc1ccccc1[N+](=O)[O-] | 18µM* | -4% | -7% | 2% | 156% | -2%
